# Screening results: PubChem, National Center for Advancing Translational Sciences (NCATS)
# An excerpt weighted towards active compounds, which were near 7% of everything screened.
# GCN5L2 inh = blocks human GCN5L2 histone acetyltransferase; Potency, µM (doses to about 58.9 µM), without a hit: at the highest dose activity change, negative = inhibition, hits mostly inhibitors; 390,000 compounds, 0.21% hits; AID 504327; GCN5L2 HAT assay, ThioGlo1 CoA-SH fluorescence; also: potency is read from the fitted curve at half-maximal effect; % is scaled to controls: 0 for no effect and ±100 for the full control effect
#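 Preincubate 20nM GCN5L2 with compound 15 min, RT → add 50uM ThioGlo1 + 75uM H3(1-25) + 70uM acetyl-CoA → read fluorescence 0 and 20 min. Primary qHTS; fluorescent artifacts likely.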
# JMJD2A Tudor = inhibitors of human JMJD2A Tudor domain; O75164; AlphaScreen JMJD2A-Tudor / H3K4me3 peptide binding; Potency, µM (highest dose often 114 µM), without a hit: at the highest dose activity change, negative = inhibition, most hits filed as inhibitors; 390,000 compounds, 4.4% hits; AID 504339; also: potency is read from the fitted curve at half-maximal effect; % is scaled to controls: 0 for no effect and ±100 for the full control effect; nearly all actives have a fitted effect of over 50% in size
# BAZ2B inh = inhibitors of human BAZ2B bromodomain; 360,000 compounds, 4.4% hits; Q9UIF8; Potency, µM (doses to about 114 µM), inactives show at the top dose activity change, negative = inhibition, actives largely listed as inhibitors; AlphaScreen BAZ2B-H3K14Ac peptide displacement; AID 504333; also: potency is read from the fitted curve at half-maximal effect; % is scaled to controls: 0 for no effect and ±100 for the full control effect; nearly all actives have a fitted effect of over 60% in size
#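 AlphaScreen displacement: compounds (up to 110uM) incubated 30 min at room temperature with a preformed 50 nM BAZ2B/50 nM biotinylated H3K14Ac peptide complex in PBS pH 7.4 with Tween-20. Donor and acceptor beads at 10 ug/mL final added, 20 min light-protected before reading.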
# PI5P4K alpha inh = blocks human PI5P4K alpha kinase activity | P48426 | PI5P4Kalpha enzyme, ADP-Glo luminescence, 60 min; hits give low values | max response, % | 330,000 compounds, 1.2% hits | AID 652105; active = max response of -50% or lower; inconclusive = between -30% and -50%; inactive = -30% or higher; also: value at the top dose of about 77 µM; % is scaled to controls: 0 for no effect and ±100 for the full control effect
# Target sequence (P48426 whole entry, looked up): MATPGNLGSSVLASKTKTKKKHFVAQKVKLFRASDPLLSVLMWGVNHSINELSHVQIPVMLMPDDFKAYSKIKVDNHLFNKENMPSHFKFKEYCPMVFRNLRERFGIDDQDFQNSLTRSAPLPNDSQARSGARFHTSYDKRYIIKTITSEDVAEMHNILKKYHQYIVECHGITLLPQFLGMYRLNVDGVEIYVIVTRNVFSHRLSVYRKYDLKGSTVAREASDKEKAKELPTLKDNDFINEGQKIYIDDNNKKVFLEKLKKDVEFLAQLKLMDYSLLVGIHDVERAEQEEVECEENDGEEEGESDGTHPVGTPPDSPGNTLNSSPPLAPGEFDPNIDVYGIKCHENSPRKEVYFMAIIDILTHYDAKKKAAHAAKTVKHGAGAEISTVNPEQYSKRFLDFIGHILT
#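 Human PI5P4Kalpha with substrate in 0.038 M HEPES pH 7.4, 0.28 mM EGTA, 0.1% CHAPS, 5% DMSO; reaction started with 5 microM ATP (final), 60 min at room temperature. ADP formed read by ADP-Glo luminescence.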
# HP1b binding inh = blocks HP1-beta chromodomain binding to methylated histone tails | P83916 | Potency, µM (series often up to 114 µM), inactives show at the highest dose activity change, negative = inhibition, hits mostly inhibitors | 390,000 compounds, 0.56% hits | AlphaScreen HP1-beta / biotin-H3K9me3 peptide binding | AID 540317; also: potency is read from the fitted curve at half-maximal effect; nearly all actives have a fitted effect of over 70% in size
# Target sequence (P83916 whole entry, looked up): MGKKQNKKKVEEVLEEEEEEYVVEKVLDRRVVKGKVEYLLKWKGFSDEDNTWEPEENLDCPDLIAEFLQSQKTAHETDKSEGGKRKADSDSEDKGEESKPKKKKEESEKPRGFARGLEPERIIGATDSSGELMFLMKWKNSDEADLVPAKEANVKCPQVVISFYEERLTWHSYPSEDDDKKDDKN
#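 HP1-beta protein (50 nM final) preincubated 30 min at room temperature with biotinylated H3(1-18)K9me3 peptide (50 nM) in PBS pH 7.4, 0.01% Tween-20, then compound added for 30 min. AlphaScreen streptavidin donor/nickel chelate acceptor beads (10 ug/mL final), 30 min dark, luminescence read.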
# PLK1 PBD inh = blocks phosphopeptide binding to human PLK1 polo-box domain; P53350; Plk1 PBD binding of FITC phosphopeptide, fluorescence polarization; Potency, µM, for inactives: max response, negative = inhibition, actives largely listed as inhibitors; 360,000 compounds, 2.8% hits; also: potency is read from the fitted curve at half-maximal effect; series mostly up to about 57 µM; % is scaled to controls: 0 for no effect and ±100 for the full control effect; nearly all actives have a fitted effect of over 65% in size
# An asterisk follows results filed as active; ? = inconclusive; . = no result given; [ ] = dose if it differs, or a comment. Unless noted, calls follow the shape of the dose curve; as a rule, active = well fitted curve in the direction sought with a large enough effect; inconclusive = small, poorly fitted or top-dose-only effect, or another doubt; inactive = no such curve, though single readings can be large; an effect the other way counts as inactive or inconclusive.
SMILES,GCN5L2 inh,JMJD2A Tudor,BAZ2B inh,PI5P4K alpha inh,HP1b binding inh,PLK1 PBD inh
Cc1ccc(/C=N/N2CCN(c3ccccn3)CC2)cc1,0%,-31%,-32%,10,0%,-4%
CCCS(=O)(=O)N1CCN(Cc2c[nH]c3ccccc23)CC1,-5%,22µM*,50µM*,1,?,0%
COC(=O)c1cc(C#N)c(NCc2ccccc2)nc1C,-3%,?,3%,?,?,3.4µM*
Cc1ccc(C2=CC(C)(c3ccc(C)cc3)Nc3nc(C(F)(F)F)nn32)cc1 (stereo not drawn),-11%,-30%,-37%,13,-14%,0%
CCCCCCCCCCCCCCCC(=O)O,-30%,.,.,.,.,.
CCOc1cc(CN2CCC(N3CCC(C(=O)NC4CC4)CC3)CC2)ccc1O,.,.,.,6,.,-1%
COc1ccc(NC(=O)c2ccc(N3CCCC3=O)cc2)cc1Cl,-4%,-3%,.,-11,39%,-2%
Oc1ccc(/C=C/c2nc(-c3ccccc3O)n(-c3ccccc3)n2)c(O)c1,-16%,?,32µM*,.,1%,.
Cc1cc(C)cc(OCCCCn2cncn2)c1,-5%,28µM*,?,-3,?,-4%
COC(=S)N/C(=N\S(=O)(=O)c1ccc(Cl)cc1)c1ccccc1,-8%,-26%,-21%,-2,-15%,24µM*
CN(Cc1ccccc1)c1oc(COc2ccccc2F)nc1C#N,-9%,?,28µM*,2,-23%,?
O=C(N/N=C/c1cccnc1)c1cccc(NC(=O)c2cccc(Br)c2)c1,-13%,4%,10%,-1,25%,5%
Cc1ccc(-c2ccc(CCC(=O)O)n2NC(=O)c2cccs2)cc1,-13%,-16%,11µM*,-13,10%,-2%
COc1ccc(CCn2c(C)ccc2C)cc1OC,-3%,.,-8%,.,.,.
CN(CC(=O)Nc1ccc(Cl)c(C(F)(F)F)c1)C(=O)COc1cccc2cccnc12,.,.,.,3,.,0%
COc1cccc(CNc2nc3cc(-c4ccccc4C)sc3c(=O)n2C)c1OC,.,.,.,42,.,6%
CC1(CCc2ccccc2)NC(=S)N(c2ccc(Cl)cc2)N1 (stereo not drawn),-27%,?,79µM*,18,34%,-13%
Cc1ccc(C(=O)NCC(c2cccnc2)N2CCc3ccccc3C2)cc1C (stereo not drawn),-12%,?,13µM*,.,7%,.
CCOc1cc(/C=C2/C(=O)ON=C2C)ccc1OCc1ccccc1F,-16%,?,?,.,3%,0.84µM*
O=Nc1ccc(O)c2ncccc12,0%,28µM*,22µM*,-19,-2%,-11%
CC1=C(C(=O)Nc2cc(Cl)ccc2C)C(c2sccc2C)n2ncnc2N1 (stereo not drawn),-9%,-1%,-4%,.,22%[57 µM],.
COc1ccc(C2C(C(=O)Nc3cc(C)on3)c3ccccc3C(=O)N2C)cc1 (stereo not drawn),-7%,-28%[57.1 µM],-30%,-8,?,24µM*
COc1ccc(C(=S)N2CCOCC2)cc1OC(=O)c1cc(OC)c(OC)c(OC)c1,-13%,?,?,-8,?,27µM*
CN(C)c1ccc(C(CNS(=O)(=O)c2ccc(Br)cc2)N2CCOCC2)cc1 (stereo not drawn),-8%,?,45µM*,.,?,.
CCn1nc(NC(=O)C(C)C)c2cc3cccc(C)c3nc21,-1%,15%,29%,14,125%,?
SMILES,GCN5L2 inh,JMJD2A Tudor,BAZ2B inh,PI5P4K alpha inh,HP1b binding inh,PLK1 PBD inh
Cc1cc(C(=O)COC(=O)C2=COCCO2)c(C)n1-c1ccc2c(c1)OCO2,-3%,-24%[57.1 µM],50µM*,-16,9%,-19%
CCOC(=O)C1CCN(C(=O)CCc2nnc3ccc(N4CCN(C)CC4)nn23)CC1,-1%,-14%,-18%,-9,23%,?
CCOC(=O)c1c(C)[nH]c(C)c1C(=O)COC(=O)c1cccnc1SC,-1%,-27%,-36%,0,3%,-7%
Cc1ccc(-c2cc(C(=O)O)n[nH]2)o1,-6%,25µM*,-5%,.,14%,-5%
COC(=O)c1c(C)[nH]c(O)c1C=Nc1ccc(C#N)cc1,-15%,?,100µM*,-23,17%,-28%
CC1=C(C(=O)Nc2cccnc2)C(c2ccccc2)n2nc(SCc3ccccc3F)nc2N1 (stereo not drawn),0%,-7%,-18%,.,15%,.
Cn1c(-c2ccccc2)nc2cnccc21,-2%,-4%[11.4 µM],0%,-20,5%,24µM*
COc1ccc(NC(=O)CSc2ccc(-c3cccs3)nn2)cc1,-8%,-20%,-17%,.,5%,.
Oc1ccc(Br)cc1/C=N/n1c(-c2ccccc2)n[nH]c1=S,-20%,?,?,-7,-14%,?
Cc1cc(NS(=O)(=O)c2ccc(NC(=O)/C=C/c3ccccc3)cc2)nc(C)n1,-5%,-10%,.,3,25%,4%
O=C(Cn1c(=O)nc(-c2ccccc2)c2ccccc21)NCCc1ccc(Cl)cc1,20%,1%,-1%,.,41%,.
COc1ccc(S(=O)(=O)Nc2c(O)ccc3ccccc23)cc1OC,.,79µM*,.,-21,71µM*,30µM*
COc1cc2oc(=O)cc(CN3CCCCCCC3)c2cc1Cl,.,.,.,-5,.,-8%
Cc1ccc(C(=O)CCS(=O)(=O)c2ccc(F)cc2)cc1,0%,-18%,-4%,2,44%,9.5µM*
CC1CN(CCCCOc2cccc(Oc3ccccc3)c2)CC(C)O1 (stereo not drawn),0%,0.89µM*,35µM*,2,?,6%
O=c1oc(-c2ccc(O)c(O)c2)cc2cc(O)cc(O)c12,-15%,?,.,-66*,-2%,-2%
